From the supplement of paper PMC4709259
Where a name gives a salt, the structure may show the parent alone. ± gives the standard deviation.

What was measured:
Jurkat [1] = assay: mean cell size (FSC-A) relative to DMSO control (fraction of control); higher = larger cells; conditions: 48 h
In short: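 Jurkat cells seeded at 600 cells/µl were incubated 1 h, then exposed for 48h to the Enzo Screen-Well FDA Approved Drug Library v2.0 at 25µM in 0.9% (v/v) final DMSO. Drugs that cut counts below 20% of controls were diluted 10-fold and retested, down to 25nM. Cell count and mean cell size (forward scatter area) were read on an Accuri C6 flow cytometer, relative to solvent-only controls. Plates held 6-12 controls; values are means of 3 biological replicates.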

Jurkat [2] = assay: cell count relative to DMSO control (fraction of control); higher = more cells (less growth inhibition); conditions: 48 h

SMILES | mean cell size (Jurkat [1]) | cell count (Jurkat [2])
Cc1nc(Nc2ncc(C(=O)Nc3c(C)cccc3Cl)s2)cc(N2CCN(CCO)CC2)n1 [Dasatinib] (concentration: 2.5 µM) | 0.8161 ± 0.0028 | 1.03 ± 0.063
O=C(CCCN1CC=C(n2c(=O)[nH]c3ccccc32)CC1)c1ccc(F)cc1 [Droperidol] (concentration: 25 µM) | 0.962 ± 0.032 | 0.812 ± 0.095
C[N+](C)(C)C[C@H](O)CC(=O)[O-] [Levocarnitine] (concentration: 25 µM) | 0.938 ± 0.013 | 1.01 ± 0.099
CC(C)(C)NC[C@H](O)c1ccc(O)c(CO)c1 [Levalbuterol·HCl] (concentration: 25 µM) | 0.929 ± 0.03 | 1.14 ± 0.14
CCCOc1ccc(C(=O)OCCN(CC)CC)cc1N [Proparacaine·HCl] (concentration: 25 µM) | 1.06 ± 0.046 | 1.07 ± 0.05
CCCc1nc(C(C)(C)O)c(C(=O)O)n1Cc1ccc(-c2ccccc2-c2nnn[nH]2)cc1 [Olmesartan] (concentration: 25 µM) | 0.97 ± 0.034 | 1.16 ± 0.1
CO/N=C1\CN(c2nc3c(cc2F)c(=O)c(C(=O)O)cn3C2CC2)CC1CN (stereo not drawn) [Gemifloxacin] (concentration: 25 µM) | 1.09 ± 0.03 | 0.591 ± 0.16
Nc1ccc(S(N)(=O)=O)cc1 [Sulfanilamide] (concentration: 25 µM) | 0.925 ± 0.018 | 0.546 ± 0.18
COCCOC(=O)C1=C(C)NC(C)=C(C(=O)OC(C)C)C1c1cccc([N+](=O)[O-])c1 (stereo not drawn) [Nimodipine] (concentration: 25 µM) | 0.938 ± 0.027 | 0.628 ± 0.17
CC(CN1c2ccccc2Sc2ccccc21)N(C)C (stereo not drawn) [Promethazine·HCl] (concentration: 25 µM) | 0.994 ± 0.023 | 0.717 ± 0.16
C[C@@H](NCCCc1cccc(C(F)(F)F)c1)c1cccc2ccccc12 [Cinacalcet·HCl] (concentration: 25 µM) | 1.03 ± 0.051 | 0.577 ± 0.089
COc1cc(C(=O)NCc2ccc(OCCN(C)C)cc2)cc(OC)c1OC [Trimethobenzamide·HCl] (concentration: 25 µM) | 0.9923 ± 0.0096 | 1.07 ± 0.057
N=C(N)NC(=O)c1nc(Cl)c(N)nc1N [Amiloride·HCl·2H2O] (concentration: 25 µM) | 0.945 ± 0.055 | 0.504 ± 0.045
COC(=O)C1=C(C)NC(C)=C(C(=O)OCCN(C)Cc2ccccc2)C1c1cccc([N+](=O)[O-])c1 (stereo not drawn) [Nicardipine·HCl] (concentration: 25 µM) | 1.01 ± 0.071 | 0.568 ± 0.034
Cc1ccc(N(CC2=NCCN2)c2cccc(O)c2)cc1 [Phentolamine·HCl] (concentration: 25 µM) | 1.09 ± 0.072 | 0.612 ± 0.16
Cc1ccccc1C(OCCN(C)C)c1ccccc1 (stereo not drawn) [Orphenadrine Citrate] (concentration: 25 µM) | 0.975 ± 0.056 | 0.742 ± 0.13
CCCCCOc1ccc(-c2cc(-c3ccc(C(=O)N[C@H]4C[C@@H](O)[C@@H](O)NC(=O)[C@@H]5[C@@H](O)[C@@H](C)CN5C(=O)[C@H]([C@H](O)CC(N)=O)NC(=O)[C@H]([C@H](O)[C@@H](O)c5ccc(O)c(OS(=O)(=O)O)c5)NC(=O)[C@@H]5C[C@@H](O)CN5C(=O)[C@H]([C@@H](C)O)NC4=O)cc3)no2)cc1 [Micafungin] (concentration: 25 µM) | 0.993 ± 0.031 | 0.52 ± 0.081
CN(Cc1ccc(C(C)(C)C)cc1)Cc1cccc2ccccc12 [Butenafine·HCl] (concentration: 25 µM) | 0.97 ± 0.031 | 0.793 ± 0.076
O=C(O)Cc1ccccc1Nc1c(Cl)cccc1Cl [Diclofenac·Na Salt] (concentration: 25 µM) | 0.978 ± 0.039 | 0.725 ± 0.073
